# Data: the supplement of paper PMC11417369
# ± gives the standard deviation of the averaged measurements. In all, about 25,000 sequences were measured (“ln(normalized median fluorescence intensity)”: median about 8.9, highest 2% from about 10 on). The entries come from a sample that favours the highest values as a whole.
# System: PfAP2-LT AP2 domain (GST-tagged)
# Assay: gcPBM binding intensity (ln(normalized median fluorescence intensity)); higher = stronger DNA binding
# Procedure, shortened: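 Binding intensity values are the highest Masliner-normalised natural-log median intensity among replicate spots of either probe orientation. The binding step lasted 1 h in 1× PBS with 1% milk, 0.2 mg/ml BSA, 0.5% salmon testes DNA and 0.03% Triton X-100, using GST-tagged P. falciparum DNA-binding domains expressed in E. coli on an Agilent 4 × 180k array of primer-extended double-stranded 36-bp intergenic genomic probes plus negative controls. Alexa488 anti-GST antibody and a 488 nm scan detected bound protein.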
row,Sequence,gcPBM binding intensity (ln)
1,ATTTTTTTTTTTACAGTGGAACCATATTTGCTCATT [CACACA_negctrl_site940],8.82 ± 0.51
2,TATTTTTTTTTTTTTTTTTTTTTTATATATACATAT [CACACA_negctrl_site23],8.61 ± 0.52
3,ATATGAAGTATCGAATTAAGGGCAACAAATAAATTA [CACACA_negctrl_site1116],8.76 ± 0.57
4,GGCATACACGAACACACACACACACGCACATATATA [CACACA_site6426],10.5 ± 0.36
5,ATTTAAATAATATGTACACACATTTAAAAAATTATA [CACACA_site2816],8.76 ± 0.44
6,ATTATGGATACATAAACACACATATATATAAAAAAA [CACACA_site4303],9.04 ± 0.43
7,ATATTATATTATATAACACACATTTTTCATAACACT [CACACA_site407],8.95 ± 0.34
8,GCACACACAAAAAAAGCATGCATACTAGCTATTTTT [TGCATGCA_site18],9.37 ± 0.42
9,GCATCGATCAAACATACACACATGGTTAATAAAAAT [CACACA_site8651],9.24 ± 0.47
10,GGAAAAAATATATGCACACCCCCCAAAAAAAAAAAA [CACACA_site2222],10.5 ± 0.13
11,ATATTAAGGTTTATATTTTAACTTATTATTTTATTC [CACACA_negctrl_site795],8.7 ± 0.49
12,TAATAAATAAGACACACACACATATATATATATTAT [CACACA_site1389],9.8 ± 0.2
13,AATATATAAACATATACACACAAAAACATATATATA [CACACA_site4855],9.21 ± 0.33
14,AAAAAAAAAAAAAACACACACACACCCACATATACA [CACACA_site2663],10.2 ± 0.16
15,GACACCCATAAATATACACACGCACAACACAAAATA [CACACA_site8944],9.46 ± 0.38
16,GCCTTCCTTCTAAATGCACACGGAAAGTATAAATGT [CACACA_site8797],9.04 ± 0.31
17,AAAAAAAATAGACACACACACATACACATAAATATA [CACACA_site7742],9.82 ± 0.38
18,TTCAAAGGGAAATTAACACACACATATATATATATA [CACACA_site8777],9.71 ± 0.2
19,ATTTGGCATAAACACACACACACACCCACCCACATA [CACACA_site8096],10.1 ± 0.37
20,TAAATGTCTTCAATGAAGTGGAAATGCTGTTATATA [CACACA_negctrl_site1155],8.54 ± 0.31
21,ATTTTAGATGAAAAAGCACACAACATATATATATAT [CACACA_site2295],9.44 ± 0.38
22,CATATAAATAGACACACACACACATATAAATAAATA [CACACA_site7156],10.1 ± 0.4
23,TACACGCAGAAACACACACACACACCCATATATATA [CACACA_site637],10.1 ± 0.28

row,Sequence,gcPBM binding intensity (ln)
1,TATAAACACCCATATAAACACACATACATACATACA [CACACA_site8791],9.51 ± 0.33
2,AAAAAAAAAAAAAACACACACACACCCATACACATA [CACACA_site2860],10.19 ± 0.078
3,TATATTTATATATGTTGTACTCTCCAATAATATTCC [XGTACX_site4438],8.76 ± 0.52
4,CGCACTAAAAAACACACACACACACCCATATATATA [CACACA_site4152],10.2 ± 0.29
5,TAACATATTAATAACATATTTATAATATATTAATAA [TGCATGCA_negctrl_site243],8.34 ± 0.43
6,ATTTAATACAAATACACACACAAATAAATACAGATA [CACACA_site5956],9.47 ± 0.26
7,TCATATGTGAAACACACACACACACCCAAAAAAACA [CACACA_site3247],10.06 ± 0.028
8,AAATGTACAGGACGCACACACATATTTATATTTATA [CACACA_site7689],9.53 ± 0.3
9,TAAAAAGGAAAACACACACACACATATATATATATA [CACACA_site3588],10.2 ± 0.26
10,CATATATAAATATATACACACATACATACATACATA [CACACA_site5988],9.36 ± 0.4
11,AATATGAATATCTATACACACACATATATATACACA [CACACA_site8459],9.45 ± 0.26
12,TTTTATGTTTTAAAATGTACGTGTCAATGAATAAGT [XGTACX_site6239],8.52 ± 0.42
13,TATTAATTATATTTATGTACATAATCATATTATTAT [XGTACX_site7938],8.94 ± 0.44
14,AAACATATATTAAGCACACACAAACAAAAAAACAAA [CACACA_site2549],9.59 ± 0.61
15,AAAATCACAAGACACACACACACAAAAAAAAAAAAA [CACACA_site6791],9.94 ± 0.58
16,AAAAAAAACAGACACACACACATACAAAATATATAT [CACACA_site1449],9.79 ± 0.3
17,TAAATTTATAGACACACACACATATAAATAAATATA [CACACA_site6530],9.71 ± 0.22
18,CTTGTCATTTTGCACACACACATGTATAGGTTATTA [CACACA_site7431],9.67 ± 0.16
19,ATATATATATATATATGTACGTACTCAGTTATGCCT [XGTACX_site453],10.2 ± 0.29
20,TATAAACACCCATATAAACACACATATAAACCAACA [CACACA_site8790],9.31 ± 0.28
21,AAAGAAAAAAAAAAAACACACAAAAAAAATCAAAAT [CACACA_site2871],9.04 ± 0.57
22,ATAATATATATGAAATGTACATAAATTTAATGCGAC [XGTACX_site5394],9.18 ± 0.45
